Fh CTSL1 inh: cathepsin L1 inhibition, PFM18AAP counter-screen; recombinant F. hepatica cathepsin L1, Z-Leu-Arg-MCA fluorescence; inhibition, % at 5.96 µM; actives 0.49% (n = 300,000); AID 1906;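 active = inhibition above the mean of all tested compounds plus 3 SD, set per screening campaign, cut at about 17% in these data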
Rin1-Abl PPI inh: blocks binding of human Rin1 to Abl. inhibition, % at 7.35 µM. actives 0.4% (n = 360,000). TR-FRET Rin1/Abl binding, biochemical. P00519+Q13671; in the data active = inhibition above about 5%, passing the limit was not always enough
Target sequence (P00519 whole entry, looked up): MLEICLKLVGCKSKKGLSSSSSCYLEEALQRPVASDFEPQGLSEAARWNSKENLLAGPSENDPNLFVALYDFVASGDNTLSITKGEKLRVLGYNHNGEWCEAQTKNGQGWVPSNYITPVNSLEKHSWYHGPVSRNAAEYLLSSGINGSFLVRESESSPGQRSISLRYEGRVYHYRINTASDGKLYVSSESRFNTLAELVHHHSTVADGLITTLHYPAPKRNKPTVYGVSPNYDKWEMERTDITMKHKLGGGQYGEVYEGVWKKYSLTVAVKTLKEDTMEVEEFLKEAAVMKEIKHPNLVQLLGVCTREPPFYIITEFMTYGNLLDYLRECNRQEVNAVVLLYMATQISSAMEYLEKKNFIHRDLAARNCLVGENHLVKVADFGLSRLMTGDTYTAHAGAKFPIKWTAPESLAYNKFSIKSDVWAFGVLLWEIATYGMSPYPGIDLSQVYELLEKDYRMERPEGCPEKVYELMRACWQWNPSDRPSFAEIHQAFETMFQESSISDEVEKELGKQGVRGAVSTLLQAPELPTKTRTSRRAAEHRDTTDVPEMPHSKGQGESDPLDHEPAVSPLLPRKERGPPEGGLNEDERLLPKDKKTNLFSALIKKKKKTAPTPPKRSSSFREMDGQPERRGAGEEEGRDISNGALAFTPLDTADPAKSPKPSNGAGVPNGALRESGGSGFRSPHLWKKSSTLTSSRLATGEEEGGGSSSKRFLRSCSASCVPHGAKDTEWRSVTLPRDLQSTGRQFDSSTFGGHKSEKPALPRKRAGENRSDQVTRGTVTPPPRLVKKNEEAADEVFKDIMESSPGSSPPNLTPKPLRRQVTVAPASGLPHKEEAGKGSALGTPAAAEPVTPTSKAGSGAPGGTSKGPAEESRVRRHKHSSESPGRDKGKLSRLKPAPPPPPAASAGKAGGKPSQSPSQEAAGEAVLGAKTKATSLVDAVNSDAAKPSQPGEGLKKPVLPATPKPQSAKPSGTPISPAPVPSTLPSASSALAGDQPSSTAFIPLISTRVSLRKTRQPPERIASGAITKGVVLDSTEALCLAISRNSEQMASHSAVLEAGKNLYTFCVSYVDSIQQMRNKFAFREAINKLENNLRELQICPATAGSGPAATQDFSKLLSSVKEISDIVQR
Target sequence (Q13671 whole entry, looked up): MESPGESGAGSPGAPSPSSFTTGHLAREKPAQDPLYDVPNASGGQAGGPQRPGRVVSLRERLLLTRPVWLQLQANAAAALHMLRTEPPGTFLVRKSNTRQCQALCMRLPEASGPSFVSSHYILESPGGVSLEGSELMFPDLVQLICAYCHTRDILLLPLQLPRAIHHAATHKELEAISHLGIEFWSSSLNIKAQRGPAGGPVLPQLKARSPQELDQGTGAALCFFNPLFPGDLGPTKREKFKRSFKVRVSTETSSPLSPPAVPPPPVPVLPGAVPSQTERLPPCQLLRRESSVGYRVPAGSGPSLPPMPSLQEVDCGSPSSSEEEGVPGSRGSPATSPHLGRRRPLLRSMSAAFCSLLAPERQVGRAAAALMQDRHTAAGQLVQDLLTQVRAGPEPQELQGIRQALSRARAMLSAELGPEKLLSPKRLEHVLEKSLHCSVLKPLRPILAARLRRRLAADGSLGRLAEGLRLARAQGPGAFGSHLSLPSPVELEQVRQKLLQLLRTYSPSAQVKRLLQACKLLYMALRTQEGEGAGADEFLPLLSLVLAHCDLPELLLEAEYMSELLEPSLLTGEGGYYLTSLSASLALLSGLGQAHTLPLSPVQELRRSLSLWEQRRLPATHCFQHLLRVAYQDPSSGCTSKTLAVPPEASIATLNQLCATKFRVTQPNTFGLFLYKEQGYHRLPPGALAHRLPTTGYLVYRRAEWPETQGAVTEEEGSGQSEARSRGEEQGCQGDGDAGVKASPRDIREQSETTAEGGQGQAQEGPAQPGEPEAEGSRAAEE
Calb FLC: C. albicans growth modulation with fluconazole | growth inhibition, % (concentration not given with the values) | C. albicans CaCi-2 (fluconazole-resistant clinical isolate) + fluconazole, Alamar Blue growth, 48 h | actives 0.57% (n = 300,000);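 active = growth inhibition above about 58% in most replicates, limit read from the data, passing the limit was not always enough; inconclusive = exactly half the replicates above a set limit; inactive = most replicates below a set limit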;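 note: all wells also contain fluconazole at 8 µg/ml as a sub-toxic cotreatment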
PfM18AAP inh: blocks P. falciparum M18 aspartyl aminopeptidase; inhibition, % at 7.35 µM; recombinant PfM18AAP, H-Glu-NHMec fluorogenic cleavage; actives 1.2% (n = 290,000); AID 1822;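 active = inhibition above the campaign mean inhibition over all tested compounds plus 3 SD, cut at about 28% in these data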
A number is an active result; - = inactive; ? = inconclusive; . = no result given. Sampled rows, rich in hits. Any-hit rate of the full collection: about 2.1%.

SMILES	Fh CTSL1 inh	Rin1-Abl PPI inh	Calb FLC	PfM18AAP inh
O=C(NCC1CCCN(Cc2ccc3nonc3c2)C1)c1cccc(C(F)(F)F)c1 (centres undefined)	-	-	-	-
Cc1c(C(=O)N2CCN(CC(=O)Nc3ccccc3Cl)CC2)oc2ccc(Br)cc12	.	-	.	.
Oc1c(C(Nc2nccs2)c2ccc(C(F)(F)F)cc2)ccc2cccnc12 (centres undefined)	.	-	103	-
Cc1ccc(-c2ccc(/C=C/C(=O)c3ccccc3)o2)cc1	41.5	-	-	-
CCOC(=O)N=Nc1c2ccccc2c2nc3no[nH]c3nc12	.	-	112	-
CCCOC(c1ccccc1)(c1ccc(C(F)(F)F)cc1)C(Oc1nc(C)cc(C)n1)C(=O)O (centres undefined)	-	-	79	-
Nc1nc(CN2CCN(c3ccccn3)CC2)nc(Nc2ccc(F)cc2)n1	-	-	92	-
CCCn1cc(C(CC(=O)O)C(=O)O)c2ccccc21 (centres undefined)	17	-	-	-
COc1ccc(N2C(=O)CC(Nc3ccc(N4CCOCC4)cc3)C2=O)c(OC)c1 (centres undefined)	-	-	-	28
O=S(=O)(c1cccs1)N1CCN(c2ccc(O)cc2)CC1	-	-	-	37
COC(=O)CN(C#N)c1nc(N(C)C)nc(N(C)C)n1	21	-	-	-
O=C(NNC(=O)c1cccc2ccccc12)c1ccc2c(c1)OCO2	-	-	-	-
Cc1cccc(N2N=C(C(=O)OCC(=O)c3ccccc3)CCC2=O)c1	.	-	.	.
O=c1c(O[C@@H]2O[C@H](CO)[C@@H](O)[C@H](O)[C@H]2O)c(-c2ccc(O)cc2)oc2cc(O)cc(O)c12	.	-	.	.
Cc1ccc(CCNC(=O)c2cc(S(=O)(=O)N3CCOCC3)cn2C)cc1	67	-	-	-
CC1CCCN(C(=O)Cn2c3ccccc3c3nc4n(c(=O)c32)CCS4)C1 (centres undefined)	-	-	-	-
Cc1ccc2nc(CN(C)C(=O)[C@H]3O[C@@H](n4ccc(N)nc4=O)[C@H](O)[C@@H]3O)[nH]c2c1	.	-	.	.
COCC(=O)n1nc(NCc2ccc(OC)cc2)nc1NCc1ccc(OC)cc1	-	-	-	28
O=C(NCc1ccc(F)cc1)c1ccc(CS(=O)(=O)Cc2ccc(F)cc2)o1	-	-	-	-
N#Cc1c(-c2ccccc2)nc(SCC(=O)N(c2ccccc2)c2ccccc2)[nH]c1=O	-	-	-	-
O=C(CCCN1C(=O)C2CCCCN2C1=O)N1CCN(c2ccc([N+](=O)[O-])cc2)CC1 (centres undefined)	20	-	-	-
CC/C(C)=N/Nc1nc2c(c(=O)[nH]c(=O)n2C)n1CCc1ccccc1	-	-	-	-
O=C(O)CCCCCCCC(=O)O	-	-	-	-
CCc1cc(=O)oc2cc(C)cc(OC(C)C(=O)NCc3cccnc3)c12 (centres undefined)	-	-	-	-
CCC(C)[C@H](NC(=O)[C@@H]1CSC2c3ccccc3C(=O)N21)C(=O)NCC1CCCO1 (some centres undefined)	17.3	-	-	-
SMILES	Fh CTSL1 inh	Rin1-Abl PPI inh	Calb FLC	PfM18AAP inh
OCCNC(=S)Nc1ccc2nsnc2c1	112	-	-	-
O=[N+]([O-])c1ccc(Cl)c(-c2ccc(/C=N/n3cnnc3)o2)c1	-	-	-	-
CCOc1ccc(N2C(=O)CC(N(Cc3ccco3)C(=O)CCC(=O)O)C2=O)cc1 (centres undefined)	-	-	-	-
O=C(Nc1ccc(NC(=O)N2CCN(c3ccccc3O)CC2)cc1)N1CCN(c2ccccc2O)CC1	-	-	-	29
CCOc1ccc(NC(=S)N(CCOC)C2CCN(C(C)C)CC2)cc1	-	-	-	-
O=C1/C(=C/c2ccc(N3CCOCC3)o2)SC(=Nc2ccccc2)N1CCc1c[nH]c2ccccc12	18	-	-	-
CCn1ccc2cc(OC)ccc2c1=S	-	-	-	-
C/C(=N\NC(=O)c1ccccc1O)c1ccc(NC(=O)c2ccccc2)cc1	.	-	-	-
CCNc1nc(SC)nc(N(C#N)CC(=O)OC)n1	62	-	-	-
CS/C(=N\S(=O)(=O)c1cccs1)Nc1ccc(Cl)cc1	-	-	85.5	-
Cc1nnsc1C(=O)NNc1ccc(C(C)(C)C)cc1	-	-	-	29
COc1cc(/C=N/n2c(-c3ccccc3)n[nH]c2=S)ccc1O	-	-	-	-
Cc1ncc(CO)c(/C=N/NC(=S)Nc2ccc(Cl)c(Cl)c2)c1O	-	-	110	-
Cc1ccc2oc(=O)c(/C=C(\O)c3sc(C)nc3C)nc2c1	-	-	-	29
CCN=c1scc(-c2ccc3c(c2)NC(=O)CO3)n1N=C1CCCC1	-	-	93	-
CCSc1ccc2cc(OC)ccc2[n+]1CC	-	-	75.4	-
CC1CC(C)CN(CCCNC(=O)c2ccc3c(c2)NC(=O)CS3)C1 (centres undefined)	-	-	-	-
O=C(CNc1cccc2ccccc12)N/N=C/c1ccc(OC(=O)/C=C/c2ccco2)cc1	.	-	-	28
Fc1ccccc1-c1nnc2c3ccccc3nc(N3CCOCC3)n12	-	5.7	-	-
CC(=O)Nc1cc(-c2ccncc2)cn2c(-c3ccccc3)cnc12	.	-	.	.
Cc1ccccc1-c1nc(CN(C)C(C)c2ccon2)c(C)o1 (centres undefined)	-	-	-	-
Cc1ccc(C2=CSC3=NNC4(CCCCC4)NN23)cc1	-	-	111	-
COc1ccc2cc(C(=O)/C=C/c3cc(OC)c(O)c(OC)c3)ccc2c1	-	-	-	29
CCOC(=O)CN(C#N)c1nc(C)cc(C)n1	19	-	-	-
Cc1nc2c(C#N)c[nH]n2c(=O)c1CCO	-	-	-	-
SMILES	Fh CTSL1 inh	Rin1-Abl PPI inh	Calb FLC	PfM18AAP inh
CCCCC(=O)NC(=S)NNS(=O)(=O)c1ccccc1	-	-	-	-
C=CC[C@]12C=C(OC)C(=O)C=C1O[C@@H](c1ccc3c(c1)OCO3)[C@H]2C	-	-	-	.
Cc1cc(C)c(C(=O)NNC(=O)c2cccnc2)c(C)c1	-	-	-	-
O=C1CCCCCN1Cc1nnc(SCc2nc3ccccc3s2)n1-c1ccccn1	-	-	-	-
Cc1c(NC(=O)COc2c(F)c(F)c(F)c(F)c2F)c(=O)n(-c2ccccc2)n1C	-	-	-	-
CCN1/C(=C/C=C/C=C/c2sc3ccccc3[n+]2CC)Sc2ccccc21	-	.	.	37
CN(C)S(=O)(=O)Oc1cccc(C(=O)Nc2ccc(Cl)cc2)c1	-	-	87	-
Cc1cc(/C=N/NC(=O)c2cccc([N+](=O)[O-])c2)c(C)n1-c1ccccc1	-	-	?	-
Cc1cc(NC(=O)Nc2ccc(F)c(Cl)c2)no1	-	-	-	-
CCOC(=O)c1c(NC(=O)CCl)sc(CN(C)C)c1-c1ccccc1	22	-	-	-
COc1ccc(S(=O)(=O)Nc2ccccc2C(=O)OC2CCCN(C)C2)cc1OC (centres undefined)	27	-	-	-
COc1ccc(N2C(=O)C(Cl)=C(N3CCN(Cc4ccccc4)CC3)C2=O)cc1	.	-	-	-
O=C(NNC(=S)Nc1ccccc1)c1ccncc1	-	-	-	-
CCN(CC)S(=O)(=O)c1ccc(S(=O)(=O)N2CCC(C(=O)NC3CCN(Cc4ccccc4)CC3)CC2)cc1	-	-	-	-
COc1cccc(CN(C)C(=O)c2csc3c2CCCC3)c1OC	18.5	-	-	-
CCSc1nc(=S)cc(C)[nH]1	-	-	-	28
COCC(=O)OCC(=O)Nc1ccc(Cl)cc1[N+](=O)[O-]	-	-	-	-
CC(C)[C@H](NC(=O)N1CC(=O)Nc2ccccc21)C(=O)N[C@H](Cc1c[nH]c2ccccc12)C(=O)O	-	-	-	-
COc1nc(NCCO)nc(Nc2ccccc2F)n1	-	-	-	-
O=C(O)C1C2CCC(O2)C1C(=O)Nc1ccc(F)c(Cl)c1 (centres undefined)	-	-	-	-
